Source: PubChem (several laboratories)
Rows were chosen to be rich in hits. Some 12% of all compounds tested hit in one or more screens of this group.
WT yeast gro inh: growth inhibition of WT yeast, mitochondrial fusion screen; inhibition, % at 10 µM; mitochondrial fusion phenotypic screen, WT strain; hit rate 2.1% among 190,000; in the data active = inhibition above about 58%; tested in S. cerevisiae
ROMK mod: modulators of human ROMK potassium channel; P48048; hit rate 2% among 130,000; Tet-inducible ROMK, thallium flux fluorescence; actives lie on both sides; AID 1918; B-score at 10 µM;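 active = signal ratio slope over the read window, or its plate-corrected B-score, at least 3 SD from the plate mean, either direction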;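 also: B-score of the F/F0 ratio slope over 7 to 12 s after thallium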
Target sequence (P48048 whole entry, looked up): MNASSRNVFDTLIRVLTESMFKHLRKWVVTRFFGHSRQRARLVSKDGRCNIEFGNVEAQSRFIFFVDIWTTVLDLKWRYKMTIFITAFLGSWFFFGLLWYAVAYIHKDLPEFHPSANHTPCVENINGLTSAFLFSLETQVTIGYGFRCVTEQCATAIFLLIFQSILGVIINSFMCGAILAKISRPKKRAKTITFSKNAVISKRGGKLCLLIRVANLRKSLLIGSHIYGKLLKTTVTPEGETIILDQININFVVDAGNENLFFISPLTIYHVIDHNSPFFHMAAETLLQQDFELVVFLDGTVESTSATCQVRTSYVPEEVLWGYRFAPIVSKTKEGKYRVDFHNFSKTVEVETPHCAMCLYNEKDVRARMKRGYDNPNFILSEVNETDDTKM
m-calpain inh: inhibitors of pig calpain II; inhibition, % at 16 µM; AID 1236; purified calpain II, fluorogenic peptide substrate, 30 min; hit rate 0.37% among 220,000;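 active = inhibition above about 50%, limit read from the data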
L major viab: Leishmania major promastigote growth inhibition | inhibition, % at 10 µM | AID 1063 | Leishmania major promastigotes, resazurin fluorescence viability | hit rate 9% among 200,000; in the data active = inhibition above about 50%;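 also: promastigotes grown with compound for 44 hours at 28 °C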
KCC2 mod: KCC2 (human) Cl- transport modulation | KCC2 cells, thallium flux FluoZin-2 fluorescence | B-score of Tl+ flux slope (higher = more flux/activation; lower = inhibition) at 10 µM | hit rate 2.2% among 190,000;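 active = thallium flux slope and its plate-corrected score both differing from the plate sample mean at a set confidence after two filtering rounds, in either direction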;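 also: slope of fluorescence scaled to starting intensity during 10 to 20 s after thallium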
Lmaj promast 1uM: L. major promastigote growth inhibition, 1 uM repeat; shares compounds with L major viab; resazurin fluorescence, 48 h; inhibition, % at 1 µM; hit rate 13% among 1,100;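 active = inhibition above about 50% in both repeat tests, limit read from the data; inconclusive = one repeat under the set limit, the other over it; inactive = both repeats under the set limit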
Starred values were filed as active, the others as inactive; u = inconclusive; x = no result given.

SMILES | WT yeast gro inh | ROMK mod | m-calpain inh | L major viab | KCC2 mod | Lmaj promast 1uM
O=S(=O)(CCN(CCS(=O)(=O)C(F)(F)F)CC1CCCO1)C(F)(F)F (configuration not stated) | -5.2 | x | -14.8 | 100.2* | -1.47 | 8.0
CCCNC(=O)C12CCC(C)(c3nc4cc(C)c(C)cc4nc31)C2(C)C (configuration not stated) | 22.5 | -1.94 | 14.5 | 0.7 | -0.299 | x
Cc1cc(Cl)c(S(=O)(=O)N2CCN(c3ccc(F)cc3)CC2)cc1OCC(N)=O | 24.2 | x | 8.7 | -7.7 | 1.62 | x
CCN(CC)c1ccc(NC(=O)c2ccc(Br)o2)c(C)c1 | 5.7 | x | -51.4 | 57.2* | -3.33 | 6.1
CCOC(=O)c1c(C)oc2cc3c(C(=O)OCC)c(C)oc3cc12 | x | 0.634 | x | -6.8 | 0.647 | x
CCOC(=O)c1c(C)oc2c1C(=O)c1ccccc1C2=O | 42.0 | 0.0328 | 16.2 | 97.9* | 0.238 | 14.2
O=C(CCCN1C(=O)c2ccccc2C1=O)NCCCn1ccnc1 | 0.0 | 0.0181 | 7.4 | -5.0 | 0.511 | x
O=C(C[n+]1cccc2ccccc21)c1ccccc1 | -4.2 | 0.427 | 0.3 | -4.2 | -0.259 | x
CCOc1ccc(Br)cc1S(=O)(=O)Nc1ccccc1N1CCOCC1 | 12.6 | -0.889 | -34.9 | 100.1* | x | 23.0
O=C(NCc1ccncc1)C(=O)Nc1nc(C23CC4CC(CC(C4)C2)C3)cs1 | -0.3 | x | -24.9 | 51.4* | 0.236 | 17.7
N#Cc1ccc(Oc2ccc(-c3nc4ccccc4nc3-c3ccccc3)cc2)cc1C#N | -3.5 | x | -69.6 | 92.9* | 0.331 | 0.8
Cc1ccc(S(=O)(=O)C(c2ccccc2)c2c(C)noc2C)cc1 (configuration not stated) | 12.8 | 0.155 | 30.4 | 60.8* | x | -6.3
COc1ccc(OC)c(NC(=S)NCC(c2cccnc2)N2CCOCC2)c1 (configuration not stated) | -4.1 | 1.24 | -12.8 | 7.0 | 0.79 | x
CC12CC(NC(=O)N1c1cccc(C(=O)Nc3ncn[nH]3)c1)c1ccccc1O2 (configuration not stated) | -6.9 | -0.392 | -16.0 | -0.5 | x | x
Cc1ccc2cc(C)c(Sc3nnnn3-c3ccccc3)nc2c1 | 8.9 | x | 14.5 | 60.3* | -1.94 | -17.9
N=c1c(-c2nc3ccccc3[nH]2)cc(C(=O)c2cccs2)nn1-c1ccc(Cl)cc1 | x | x | x | 91.4* | 0.12 | 35.0
O=C1/C(=C/c2ccsc2)N2CCC1CC2 | x | x | 22.6 | x | 0.467 | x
CCCCCCC(c1c(C)n(C)n(-c2ccccc2)c1=O)c1c(C)n(C)n(-c2ccccc2)c1=O | 13.4 | -0.999 | 20.9 | 20.4 | 0.0766 | x
Cc1cc(-c2ccccc2)cc(-c2ccccc2)[n+]1C | -11.0 | -0.408 | -3.0 | 58.8* | -0.0734 | 7.1
CCCCN(C(=S)Nc1cccc(SC)c1)C1CCN(C(C)=O)CC1 | -3.4 | -0.287 | 19.9 | 11.6 | -0.00398 | x
COc1ccc(CC2NCCC3(O)CCCCC23)cc1 (configuration not stated) | -9.2 | -0.952 | 8.0 | 68.0* | 1.01 | -6.7
CCOc1cc(N2CCOCC2)c(OCC)cc1NCC(=O)N1CCN(Cc2ccccc2)CC1 | x | x | 0.0 | x | -0.197 | x
N#C/C(C(=O)N1CCCCC1)=C1/N=C(N)c2ccccc21 | -3.0 | 0.224 | 3.7 | 60.8* | 0.00931 | -5.1
Cc1cc(/C=C2/C(=O)N(C)C(=S)N2C)ccc1N1CCCC1 | 21.9 | -1.06 | 13.9 | 1.8 | -1.13 | x
S=C(Nc1ccc(Oc2ccc(NC(=S)NC3CCCCC3)cc2)cc1)NC1CCCCC1 | -14.7 | 0.428 | -37.4 | 57.5* | 0.952 | 2.5
SMILES | WT yeast gro inh | ROMK mod | m-calpain inh | L major viab | KCC2 mod | Lmaj promast 1uM
FC(F)(F)c1ccc(C2NCCc3sccc32)cc1 (configuration not stated) | -10.9 | -0.285 | -23.0 | 93.4* | 1.19 | 21.4
CCOC(=O)C1CCCN(C(=O)c2csc(-c3ccc4c(c3)CCO4)n2)C1 (configuration not stated) | x | -0.12 | 17.3 | x | -0.157 | x
CNC(=O)/C=C1\NC(C)(C)Cc2c1ccc1ccccc21 | 16.4 | x | -33.2 | 54.3* | -1.4 | 5.2
CC1=CC(C)(C)Nc2ccc(OC(=O)c3ccco3)cc21 | -4.7 | x | -131.3 | 100.6* | x | 1.9
Cc1[nH]c2c(ccc3ccccc32)c1C1C(CCN)C1(C)C (configuration not stated) | 35.3 | -0.697 | -30.5 | 100.4* | 1.71 | -21.2
CC(=O)c1cnn(-c2c(Cl)cc(Cl)cc2Cl)c1C | x | -1.22 | 29.6 | x | 0.352 | x
Oc1ccccc1-c1nc(/C=C/c2ccccc2)nn1-c1ccccc1 | 63.5* | x | 1.8 | 98.2* | -0.825 | 6.5
Cc1nnc(C)c2c(C)n(C(c3ccccc3)c3ccccc3)c(C)c12 | 51.8 | -1.4 | -103.3 | 100.1* | -0.851 | -11.5
c1ccc2c(NC3CCCC3)nnc(NC3CCCC3)c2c1 | 12.4 | x | -106.6 | 97.2* | -0.632 | 11.9
Cc1ccc(/C=C2/NC(=O)N(c3ccccc3)C2=O)o1 | 3.1 | x | -19.8 | 0.1 | 0.0437 | x
CCOC(=O)c1c2ccc(OCC(=O)N/N=C/c3ccc(C)cc3)cc2n2ccccc12 | -2.7 | x | -260.7 | -1.3 | x | x
CCOc1ccc(C(=O)O)cn1 | -2.9 | 1.01 | 26.3 | -8.2 | 0.0754 | x
COc1ccc(C)cc1NC(=O)c1ccc(S(=O)(=O)N2CCOCC2)cc1 | -2.0 | -0.658 | 13.6 | -4.7 | 0.333 | x
O=C(O)C(c1ccccc1)N1CCCCC1 (configuration not stated) | 1.4 | -0.488 | -8.3 | -0.9 | 1.13 | x
Cc1noc(C)c1C(c1ccccc1)S(=O)(=O)c1ccccc1 (configuration not stated) | 2.6 | x | 16.6 | 84.8* | -0.524 | -15.9
Cc1cccc(C)c1-n1nnnc1C1(Nc2ccccc2)CCCCC1 | 73.2* | x | 32.7 | 99.7* | -1.73 | -11.2
Cc1cc(C)c2c(NC(=S)NC(=O)c3ccccc3)n[nH]c2n1 | -1.9 | 0.0466 | 29.4 | 8.2 | -0.451 | x
CC(C)Oc1cccc(C(=O)C2CCCN(S(C)(=O)=O)C2)c1 (configuration not stated) | -18.3 | 0.422 | -15.1 | -3.3 | 0.518 | x
Cc1ccc(-c2cc(-c3n[nH]c(=S)o3)c3ccccc3n2)cc1 | 28.1 | -0.0521 | -47.3 | 55.9* | 16.9* | -10.1
O=C(c1ccc(-c2nnc(Nc3ccccc3)c3ccccc23)cc1)N1C[C@H]2C[C@H](C1)c1cccc(=O)n1C2 | -1.6 | x | 4.9 | -1.4 | -0.0613 | x
COCC(=O)N/N=C/c1ccc(Sc2nc3ccccc3s2)o1 | -1.6 | 0.404 | -6.3 | 81.3* | 1.64 | -8.3
N#C/C(=C\c1c[nH]c2ccccc12)c1nnc2n1CCCCC2 | -13.3 | x | 9.9 | -1.2 | -1.19 | x
COc1ccc(NC(=O)c2cccc(N3C(=O)NC4CC3(C)Oc3ccccc34)c2)cc1 (configuration not stated) | 0.0 | 0.0868 | -27.5 | 99.9* | -2.76 | 0.5
CN1CCN(C(=O)C2=C[C@@H](C(C)(C)C)C[C@@H](OCc3ccc(CO)cc3)O2)CC1 | 4.4 | x | 6.5 | -0.2 | 0.716 | x
O=[N+]([O-])c1ccccc1CNc1ccc(F)c(Cl)c1 | 25.8 | -0.579 | 25.8 | -1.9 | -0.00266 | x
CC1(C)Cc2ccccc2-c2nnc(-c3ccc4ccccc4n3)n21 | 5.0 | x | 11.9 | 62.4* | -0.344 | 56.6*
C1=Nc2ccccc2CN1c1ccccc1 | 1.9 | 0.413 | 13.9 | 85.1* | -0.8 | -8.2
CSc1nnc(-c2cc(-c3ccc(C)cc3)nc3ccccc23)o1 | 0.8 | x | -25.9 | 63.6* | 0.0239 | -8.6
O=C(/C=C/c1ccc2c(c1)OCO2)Nc1cccnc1 | -6.6 | -0.0518 | -164.9 | 2.4 | -0.547 | x
